From PubChem BioAssay (Tox21)
Values joined by “and” are separate entries in the source; they are usually repeats but may differ in a detail not shown here. Identical values can stand only once. Inconclusive results are not listed. A call without a number means that no potency is given here. Some structures have more than one record in an assay (separate samples or runs), and their calls can disagree. Active and inactive are the calls of the source. Unless noted, calls come from the whole dose curve.

What was measured:
[1] = Nuclear factor erythroid 2-related factor 2/antioxidant responsive element (Nrf2/ARE) small molecule agonists: qHTS cell viability counter screen in human keratinocytes (AID 1919968; active = well fitted cell-killing curve with a large enough effect in the repeat runs; note: nearly all actives have a fitted effect of over 55% in size)
In short: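 Cytotoxicity was multiplexed with the Nrf2/ARE luciferase assay in the same wells. Stably transfected HaCaT keratinocytes were treated with test compounds for 23 h at 37 C. Cell viability was then measured by CellTiter-Fluor fluorescence.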

[2] = Nuclear factor erythroid 2-related factor 2/antioxidant responsive element (Nrf2/ARE) small molecule agonists: luciferase reporter gene qHTS assay in human keratinocytes (AID 1919969); note: nearly all actives have a fitted effect of over 35% in size; note: potency is the fitted concentration of half-maximal effect
[3] = biological target: Gonadotropin-releasing hormone receptor (Homo sapiens) (UniProt P30968); test: Human gonadotropin-releasing hormone receptor (GnRHR) small molecule agonists, calcium flux assay in GnRHR-HEK293 cells (AID 1920063); note: nearly all actives have a fitted effect of over 35% in size
Chain of Gonadotropin-releasing hormone receptor (Homo sapiens) (P30968 whole entry, looked up): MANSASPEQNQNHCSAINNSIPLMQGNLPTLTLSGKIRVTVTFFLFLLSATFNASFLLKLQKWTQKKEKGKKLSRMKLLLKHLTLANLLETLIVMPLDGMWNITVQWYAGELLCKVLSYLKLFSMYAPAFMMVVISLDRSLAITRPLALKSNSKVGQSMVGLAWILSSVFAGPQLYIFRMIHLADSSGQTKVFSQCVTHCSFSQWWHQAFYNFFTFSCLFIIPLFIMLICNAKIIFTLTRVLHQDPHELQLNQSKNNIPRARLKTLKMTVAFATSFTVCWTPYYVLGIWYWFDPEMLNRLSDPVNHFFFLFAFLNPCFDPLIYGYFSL
In short: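 Agonist activity was measured as intracellular calcium flux in HEK293 cells engineered to stably express human GnRHR. After dye loading for 1 hour at 37 C, compounds in DMSO were added and fluorescence was followed for 3 minutes.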

[4] = p53 small molecule agonists, cell-based qHTS assay with human liver microsomes: qHTS cell viability counter screen (AID 1963579); note: nearly all actives have a fitted effect of over 45% in size; note: potency is the fitted concentration of half-maximal effect
In short: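 p53RE-bla cells, 4,000/well, dosed 5 hours after plating, with human liver microsomes (0.5 mg/mL final) plus NADPH (0.5 mg/mL final), 16 hours at 37 C. Viability read as CellTiter-Glo luminescence after 30 min at room temperature.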

[5] = p53 small molecule agonists, cell-based qHTS assay with rat liver microsomes: qHTS cell viability counter screen (AID 1963580); note: nearly all actives have a fitted effect of over 45% in size
In short: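 Rat liver microsome (0.5 mg/mL final) and NADPH (0.5 mg/mL final) co-incubation with compounds for 16 h at 37 C on HCT-116 p53RE-bla cells; cytotoxicity taken from intracellular ATP luminescence.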

[6] = p53 small molecule agonists, cell-based qHTS assay: qHTS cell viability counter screen (AID 1963581); note: nearly all actives have a fitted effect of over 45% in size
In short: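 Viability was counter-screened in parallel with the p53 agonist reporter by measuring intracellular ATP luminescence in the same HCT-116 p53RE-bla wells after 16 h compound treatment at 37 C.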

[7] = biological target: 5-hydroxytryptamine receptor 2A (Homo sapiens) (UniProt P28223); test: 5-hydroxytryptamine receptor 2A (HTR2A) small molecule antagonists, cell-based qHTS assay (AID 1963586); note: nearly all actives have a fitted effect of over 45% in size
Chain of 5-hydroxytryptamine receptor 2A (Homo sapiens) (P28223 whole entry, looked up): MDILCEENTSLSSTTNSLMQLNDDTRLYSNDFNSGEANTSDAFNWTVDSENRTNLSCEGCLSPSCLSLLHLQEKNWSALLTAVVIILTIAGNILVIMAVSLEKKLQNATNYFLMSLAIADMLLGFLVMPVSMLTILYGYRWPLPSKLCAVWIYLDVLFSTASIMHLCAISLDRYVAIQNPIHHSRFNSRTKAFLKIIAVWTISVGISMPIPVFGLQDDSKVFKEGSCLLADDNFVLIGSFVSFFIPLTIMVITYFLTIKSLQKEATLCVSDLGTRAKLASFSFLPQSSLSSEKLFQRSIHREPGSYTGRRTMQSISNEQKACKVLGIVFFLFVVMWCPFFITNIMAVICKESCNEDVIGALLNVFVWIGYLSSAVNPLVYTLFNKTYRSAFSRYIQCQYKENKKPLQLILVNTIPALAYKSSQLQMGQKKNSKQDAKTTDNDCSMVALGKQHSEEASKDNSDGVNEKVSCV
In short: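 CHO cells stably expressing human HTR2A were plated for 18 h at 37 C, then loaded with calcium dye for 1 h. Compounds were preincubated 5 min at room temperature before DOI (4 nM solution) was added. Kinetic fluorescence was read for 3 min.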

[8] = biological target: 5-hydroxytryptamine receptor 2A (Homo sapiens) (UniProt P28223); test: 5-hydroxytryptamine receptor 2A (HTR2A) small molecule agonists, cell-based qHTS assay (AID 1963587); note: nearly all actives have a fitted effect of over 30% in size; note: potency is the fitted concentration of half-maximal effect
In short: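 Kinetic calcium-flux fluorescence (2 min, 1 sec intervals) after compound addition in agonist mode. HTR2A-CHO cells were cultured 18 h, then dye-loaded 1 h at 37 C.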

[9] = biological target: Muscarinic acetylcholine receptor M1 (Homo sapiens) (UniProt P11229); test: Cholinergic receptor muscarinic 1 (CHRM1) small molecule antagonists, cell-based qHTS assay (AID 1963588); note: nearly all actives have a fitted effect of over 40% in size; note: potency is the fitted concentration of half-maximal effect
Chain of Muscarinic acetylcholine receptor M1 (Homo sapiens) (P11229 whole entry, looked up): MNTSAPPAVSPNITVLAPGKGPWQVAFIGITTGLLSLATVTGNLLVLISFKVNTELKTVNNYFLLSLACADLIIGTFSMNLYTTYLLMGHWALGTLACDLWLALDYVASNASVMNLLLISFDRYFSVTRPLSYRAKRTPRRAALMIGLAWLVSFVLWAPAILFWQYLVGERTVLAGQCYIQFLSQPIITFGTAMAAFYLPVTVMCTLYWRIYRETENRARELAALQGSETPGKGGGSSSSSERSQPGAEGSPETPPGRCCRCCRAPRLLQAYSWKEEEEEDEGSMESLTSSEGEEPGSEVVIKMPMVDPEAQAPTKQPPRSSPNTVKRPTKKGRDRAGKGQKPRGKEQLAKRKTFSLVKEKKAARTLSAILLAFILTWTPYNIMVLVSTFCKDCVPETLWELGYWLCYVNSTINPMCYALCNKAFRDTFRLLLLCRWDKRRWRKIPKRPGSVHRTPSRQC
In short: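 Compounds were tested at 15 concentrations in three independent runs. Dye-loaded CHRM1-CHO cells were exposed 5 min at room temperature before stimulation by acetylcholine added at 50nM. Intracellular calcium was read kinetically on FDSS for 3 min.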

[10] = biological target: Muscarinic acetylcholine receptor M1 (Homo sapiens) (UniProt P11229); test: Cholinergic receptor muscarinic 1 (CHRM1) small molecule agonists, cell-based qHTS assay (AID 1963589); note: nearly all actives have a fitted effect of over 35% in size
In short: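 Cells were plated and incubated 18 h at 37 C/5% CO2, loaded with calcium dye for 1 h at 37 C, then treated with compounds in DMSO. Fluorescence was recorded kinetically at 1 sec intervals.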

[11] = cAMP Responsive Elements (CRE) small molecule agonists, cell-based qHTS assay (AID 1963590)
In short: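 Cells carrying a CRE-driven beta-lactamase reporter (HEK 293T) are seeded, incubated overnight (18 h), and treated with test compounds for 3 h at 37 C; reporter activity is then detected with a FRET substrate after 2 h at room temperature.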

[12] = cAMP Responsive Elements (CRE) small molecule antagonists, cell-based qHTS assay (AID 1963591; active = well fitted inhibition curve with a large enough effect in the signal ratio in the repeat runs, not every such curve was filed as active; the % refers to the signal ratio)
In short: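 Cells (CRE-bla HEK 293T, DMEM with 10% dialyzed FBS and 25 mM HEPES) are seeded and incubated 18 h. Compounds are added with NKH477 agonist at 0.25 uM final for 3 h, then FRET substrate for 2 h.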

[13] = biological target: Beta-2 adrenergic receptor (Homo sapiens) (UniProt P07550); test: Adrenergic beta2 receptor (ADRB2) small molecule antagonists, cell-based qHTS assay (AID 1963592); note: series mostly up to about 92 µM; nearly all actives have a fitted effect of over 50% in size
Chain of Beta-2 adrenergic receptor (Homo sapiens) (P07550 whole entry, looked up): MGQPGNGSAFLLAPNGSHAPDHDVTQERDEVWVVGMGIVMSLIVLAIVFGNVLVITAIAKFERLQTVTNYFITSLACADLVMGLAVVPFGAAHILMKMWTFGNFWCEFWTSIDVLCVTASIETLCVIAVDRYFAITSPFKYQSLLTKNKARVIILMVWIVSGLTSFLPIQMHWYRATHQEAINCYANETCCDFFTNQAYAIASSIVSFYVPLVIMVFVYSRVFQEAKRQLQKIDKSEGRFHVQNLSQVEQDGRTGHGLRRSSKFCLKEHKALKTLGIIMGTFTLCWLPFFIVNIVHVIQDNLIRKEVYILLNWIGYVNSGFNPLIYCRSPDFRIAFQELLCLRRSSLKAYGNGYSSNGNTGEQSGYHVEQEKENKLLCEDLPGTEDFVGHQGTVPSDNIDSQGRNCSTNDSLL
In short: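 Assay format: CHO-ADRB2 cells, 18-20hr seeding at 37C/5% CO2, then compound plus 1nM isoproterenol agonist mix for 0.5hr RT. Homogeneous time-resolved fluorescence cAMP detection after 1hr, expressed as 665/615 nm ratio.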

[14] = biological target: Beta-2 adrenergic receptor (Homo sapiens) (UniProt P07550); test: Adrenergic beta2 receptor (ADRB2) small molecule agonists, cell-based qHTS assay (AID 1963593);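 note: CHO cells stably overexpressing human ADRB2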
In short: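 CHO cells stably over-expressing ADRB2 were plated overnight at 37C, then dosed with compounds plus a stimulation mix containing 100uM IBMX and 25uM Ro-20-1724 for 0.5hr at room temperature. cAMP was measured by HTRF competition, 1hr.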

[15] = biological target: D(2) dopamine receptor (Homo sapiens) (UniProt P14416); test: Dopamine D2 receptor (DRD2) small molecule agonists, cell-based qHTS assay (AID 1963594); note: nearly all actives have a fitted effect of over 35% in size
Chain of D(2) dopamine receptor (Homo sapiens) (P14416 whole entry, looked up): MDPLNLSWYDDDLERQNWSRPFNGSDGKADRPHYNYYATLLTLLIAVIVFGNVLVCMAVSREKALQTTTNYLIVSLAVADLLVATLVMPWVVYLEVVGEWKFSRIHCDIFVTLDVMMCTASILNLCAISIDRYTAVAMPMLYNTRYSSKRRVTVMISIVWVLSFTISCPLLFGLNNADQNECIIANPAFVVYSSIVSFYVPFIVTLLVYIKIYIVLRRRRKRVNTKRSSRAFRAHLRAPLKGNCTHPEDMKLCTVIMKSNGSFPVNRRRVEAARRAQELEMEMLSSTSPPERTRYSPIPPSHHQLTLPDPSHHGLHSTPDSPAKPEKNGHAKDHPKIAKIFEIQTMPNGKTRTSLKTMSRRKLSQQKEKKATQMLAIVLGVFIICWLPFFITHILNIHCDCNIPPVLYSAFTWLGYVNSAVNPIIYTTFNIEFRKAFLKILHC
In short: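 cAMP accumulation in DRD2-HEK293 cells measured by HTRF after 1 h detection; compounds added 10 min before NKH477 (200nM […]) forskolin-analogue stimulation, 30 min at room temperature, with Ro20-1724 present at 0.1 mM final.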

[16] = biological target: D(2) dopamine receptor (Homo sapiens) (UniProt P14416); test: Dopamine D2 receptor (DRD2) small molecule antagonists, cell-based qHTS assay (AID 1963595; active = well fitted inhibition curve with a large enough effect in the signal ratio in the repeat runs, with a control signal flat; the % refers to the signal ratio)
In short: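 HEK293 cells stably expressing DRD2 were preincubated with 0.1 mM Ro20-1724, then with compound for 10 min at room temperature. Cells were stimulated with 200 nM NKH477 plus 12 nM quinpirole for 30 min, and cAMP was read by HTRF.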

[17] = p53 small molecule agonists, cell-based qHTS assay with human liver microsomes (AID 1963577)
In short: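 p53RE-bla cells, 4,000/well, compound added after 5 h, with human liver microsomes 0.5 mg/mL and NADPH 0.5 mg/mL final; 16 h at 37 C, then LiveBLAzer 2 h RT, fluorescence.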

[18] = p53 small molecule agonists, cell-based qHTS assay with rat liver microsomes (AID 1963578)
In short: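 p53RE-bla cells, 4,000/well, pre-incubated 5 h, then given compounds plus rat liver microsomes (0.5 mg/mL final) and NADPH (0.5 mg/mL final). Incubation 16 h at 37 C; beta-lactamase reporter read by LiveBLAzer fluorescence after 2 h at room temperature.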

[19] = p53 small molecule agonists, cell-based qHTS assay (AID 1963582; active = well fitted activation curve with a large enough effect in the signal ratio in the repeat runs, not every such curve was filed as active; the % refers to the signal ratio)
In short: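 Cells carrying a p53-responsive bla reporter are treated with test compounds for 16 h at 37 C; beta-lactamase activity is then detected with LiveBLAzer B/G FRET substrate after 2 h at room temperature.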

Compound	Potency [1]	Potency [2]	Potency [3]	Potency [4]	Potency [5]	Potency [6]	Potency [7]	Potency [8]	Potency [9]	Potency [10]	Potency [11]	Potency [12]	Potency [13]	Potency [14]	Potency [15]	Potency [16]	Potency [17]	Potency [18]	Potency [19]
CCCCCCCCC(=O)NCc1ccc(O)c(OC)c1	inactive	inactive	inactive	inactive	inactive	inactive	inactive	inactive	inactive	inactive	inactive	inactive	inactive	inactive	inactive	inactive			
C[Si](Cn1cncn1)(c1ccc(F)cc1)c1ccc(F)cc1	inactive	inactive	inactive	inactive			inactive	inactive	42.1 µM (active)	inactive		inactive	inactive		inactive	inactive	inactive	inactive	
CC(C)(C)c1ccccc1O	inactive	inactive	inactive	inactive	inactive	inactive	inactive	inactive	inactive	inactive	inactive	inactive	inactive	inactive	inactive	inactive			
CCCCCC[n+]1ccccc1	inactive	69.2 µM (active) and 69 µM (active) and inactive	inactive	11.6 µM (active) and 9.19 µM (active) and inactive	inactive	inactive				inactive	inactive	inactive	inactive	inactive	inactive	inactive			
CC(C)COC(=O)c1ccccc1C(=O)OCC(C)C	inactive	inactive	inactive	inactive	inactive	inactive	inactive	5.5 µM (active) and inactive	inactive	inactive	inactive	inactive	inactive	inactive	inactive	inactive			
C#CC(C)(C)NC(=O)c1cc(Cl)cc(Cl)c1	inactive	inactive	inactive	inactive		inactive	inactive	inactive	inactive	inactive	inactive	inactive	inactive		inactive	inactive	inactive	inactive	inactive
O=C(O)CC[N+](=O)[O-]	inactive	inactive	inactive		inactive	inactive	inactive	inactive	inactive	inactive		inactive	inactive	inactive	inactive	inactive	inactive	inactive	inactive
